EPAC1 agonist: Validation qHTS for agonist of cAMP-regulated guanine nucleotide exchange factor 3 (EPAC1) | Rap guanine nucleotide exchange factor 3 (Homo sapiens), O95398 | EPAC1 Rap1b BODIPY-GDP exchange, fluorescence | Potency, µM, inactives show max response, positive = active, actives largely listed as activators | actives 1% (n = 16,000) | AID 1645883, 2021; also: nearly all actives have a fitted effect of over 70% in size
EPAC2 antag: Validation qHTS for antagonist of cAMP-regulated guanine nucleotide exchange factor 4 (EPAC2); Rap guanine nucleotide exchange factor 4 (Homo sapiens), Q8WZA2; EPAC2 Rap1B BODIPY-GDP exchange, fluorescence; Potency, µM (series often up to 112 µM), for the others: top-dose activity, negative = inhibition, actives largely listed as inhibitors; actives 1.7% (n = 16,000); AID 1645886, 2021;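 also: 100% = activation by cAMP agonist control; nearly all actives have a fitted effect of over 40% in size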
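Fluorescent exchange read-out: 100 nM EPAC2 with 250 nM RAP1B–BODIPY-GDP and 50 uM GDP; BODIPY-GDP release lowers fluorescence. Read at 480/540 nm every 5 min for 30 min at room temperature; normalized to 6.5 mM cAMP.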
An asterisk follows results filed as active; u = inconclusive; [ ] = remark or other dose. Hits are enriched below; roughly 3.1% of the tested compounds scored in any of these assays. Calls follow the shape of the dose curve; as a rule, active = well fitted curve in the direction sought with a large enough effect; inconclusive = small, poorly fitted or top-dose-only effect, or another doubt; inactive = no such curve, though single readings can be large; an effect the other way counts as inactive or inconclusive. Unless noted, % is scaled to controls: 0 for no effect and ±100 for the full control effect; potency is read from the fitted curve at half-maximal effect.

SMILES | EPAC1 agonist | EPAC2 antag
CC(C)=CCN1CC[C@@]2(C)c3cc(O)ccc3C[C@@H]1[C@@H]2C | -2% | 16%[239 µM]
CCNC1(c2cccs2)CCCCC1=O (configuration not stated) | 9% | -15%[56.6 µM]
C[C@H]1[C@H]2Cc3ccc(O)cc3[C@]1(C)CCN2CCc1ccccc1 | -9% | 4%[239 µM]
C#CCN1C(C)=C(C(=O)CCO)[C@@H](c2cccc(-n3oo3)c2)C(C(=O)OC)=C1C | u | 20µM*
CC(=O)O[C@H]1C[C@H](O[C@H]2[C@@H](O)C[C@H](O[C@H]3[C@@H](O)C[C@H](OC4CC[C@@]5(C)C(CC[C@@H]6[C@@H]5CC[C@]5(C)[C@@H](C7=CC(=O)OC7)[C@@H](O)C[C@]65O)C4)O[C@@H]3C)O[C@@H]2C)O[C@H](C)[C@H]1O[C@@H]1O[C@H](CO)[C@@H](O)[C@H](O)[C@H]1O (some centres not stated) | -2% | -6%
COc1cc(C[C@@H](C)N)c(OC)cc1C | u | 29%[239 µM]
CCCCCCC(=O)O[C@H]1CC[C@H]2[C@@H]3CC[C@H]4CC(=O)C=C(C)[C@]4(C)[C@H]3CC[C@]12C | -28% | -8%

Source: PubChem (National Center for Advancing Translational Sciences (NCATS))
